Only some compounds are listed: those with a hit (about 6.6% of all), similar ones and a draw of the others.
Autofluor counter: flagged as autofluorescent in microsphere protease counterscreen | compound autofluorescence counterscreen, microsphere flow cytometry; stronger effect = higher value | fluorescence intensity (concentration not given with the values) | 3.1% of 360,000 active | AID 624483; in the data active means fluorescence intensity above about 16000; inconclusive means no clear call, values can overlap the other calls
Anthrax LF inh2: Bacillus anthracis LF protease inhibitors, primary screen, biochemical, multiplex microsphere, MLPCN library | Lethal factor (Bacillus anthracis), P15917 | multiplex microsphere protease cleavage assay | inhibition, % at 10 µM | 0.12% of 360,000 active | AID 588501, 2011; further: plate controls were buffer without enzyme for full effect and enzyme alone for no effect
BoNT-A LC inh2: BoNT/A light chain protease inhibitors, primary screen, biochemical, flow cytometry, MLPCN library; multiplex microsphere protease substrate cleavage; inhibition, % at 10 µM; 0.17% of 360,000 active; further: plate controls were buffer without enzyme for full effect and enzyme alone for no effect
Mtb FBA inh: Mtb FBA enzyme inhibitors, primary screen, biochemical, fluorescence, strain H37Rv; AID 588726, 2011; purified M. tuberculosis FBA, fluorescence read-out; 2.3% of 360,000 active; inhibition, % at 1 µM; Fructose-bisphosphate aldolase (Mycobacterium tuberculosis (strain ATCC 25618 / H37Rv)), …; in the data active means inhibition above about 27%;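 further: 0% = vehicle and 100% = reference inhibitor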
Target sequence (P9WQA3 whole entry, looked up): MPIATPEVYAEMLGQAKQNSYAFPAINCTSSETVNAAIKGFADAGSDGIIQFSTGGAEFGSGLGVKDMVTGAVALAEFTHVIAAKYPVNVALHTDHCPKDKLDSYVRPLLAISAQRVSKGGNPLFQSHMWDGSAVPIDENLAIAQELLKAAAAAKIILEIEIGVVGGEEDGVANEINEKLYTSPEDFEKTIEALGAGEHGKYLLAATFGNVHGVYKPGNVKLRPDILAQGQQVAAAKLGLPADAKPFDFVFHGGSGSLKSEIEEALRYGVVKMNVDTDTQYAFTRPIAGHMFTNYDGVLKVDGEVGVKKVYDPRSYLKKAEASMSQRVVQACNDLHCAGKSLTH
GDH-TPI counter: GDH-TPI coupling enzyme inhibitors, primary screen, artefact control for M. tuberculosis FBA inhibitor project, biochemical, absorbance, full deck. 1.2% of 360,000 active. inhibition, % at 4.8 µM. GDH-TPI coupled enzyme counterscreen, NADH absorbance. AID 588335, 2011; in the data active means inhibition above about 30%;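 further: 0% = DMSO wells and 100% = wells lacking the enzyme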
BoNT F protease: BoNT/F light chain protease inhibitors, primary screen, biochemical, flow cytometry, MLPCN library; Botulinum neurotoxin type F light chain protease (Clostridium botulinum); Multiplex microsphere protease cleavage assay; inhibition, % at 10 µM; 0.22% of 360,000 active; AID 588497, 2011; in the data active means inhibition above about 35%, passing the limit was not always enough; inconclusive means no clear call, values can overlap the other calls; further: plate controls were buffer without enzyme for full effect and enzyme alone for no effect
* = called active by the depositor; ? = inconclusive; . = no result shown; + = active, no number. Unless noted, no stated cut-off is given here; in the data, active means inhibition above about 30%; inconclusive means no clear call, values can overlap the other calls; inactive means below that.

SMILES	Autofluor counter	Anthrax LF inh2	BoNT-A LC inh2	Mtb FBA inh	GDH-TPI counter	BoNT F protease
O=C(Cc1ccccc1)Nc1ccc2oc(-c3cccnc3)nc2c1	3049	2	0	112*	4	2
O=C(CN1C(=O)C(=O)c2ccccc21)c1ccccc1	2901	18	3	1	7	5
COc1ccc2cc(C(=O)NCc3ccccc3)[nH]c2c1	3989	3	4	6	-6	7
CC1(C(=O)NCc2ccccc2)CCC(=O)N1C1CCN(Cc2ccccc2)CC1 (stereo unspecified)	5316	1	-1	.	.	2
N/C(=N/OCC(=O)Nc1cccc2ccccc12)c1nonc1N	17291*	2	-2	0	6	-3
C=CCn1c(O)c(C=Nc2ccc(OC)cc2C)c(=O)[nH]c1=O	3333	-7	1	0	43*	4
O=C(NCCN1CCc2ccccc2C1)Nc1ccc([N+](=O)[O-])cc1	3291	-2	-1	2	40*	-4
Fc1ccc(CN2CCCCCC2)c(F)c1	22437*	-1	1	1	8	3
CCOc1cc(-c2nc3ccccc3s2)ccc1O	3425	-1	0	+	28	0
CCCc1ccc(C(O)c2ncc(-c3ccccc3F)[nH]2)cc1 (stereo unspecified)	3704	-2	0	2	5	-2
C=CCN(c1ccccc1)S(=O)(=O)c1cccc(C(=O)NCC(c2ccc(OC)cc2)N2CCCCC2)c1 (stereo unspecified)	6047	-8	?	1	-1	3
CCOc1cc(S(=O)(=O)NC2CCCCC2)ccc1F	22695*	-9	2	-6	7	0
CCN(CC)C(=O)c1sc(NC(=O)C(Sc2ccccc2)c2ccccc2)c(C(=O)OC(C)C)c1C (stereo unspecified)	2422	-5	0	-3	0	-9
O=C1c2ccccc2-c2nc3ccccc3nc21	10014	1	2	-3	23	8
CCOc1cccc2cc(C(=O)Nc3cc(C)on3)c(=O)oc12	24162*	-2	?	-2	-1	-4
CC[n+]1c(/C=C2\Sc3ccccc3N2C)ccc2cccc(C)c21	4252	-31	62*	-19	-9	-60
O=C(Nc1ccc(Cl)c([N+](=O)[O-])c1)ONC1=NCCCCC1	4293	-2	0	1	-4	6
CCOC(=O)N1CCC(Nc2c(N3CCN(c4cc(Cl)ccc4C)CC3)c(=O)c2=O)CC1	5886	2	-1	2	14	-3
O=c1[nH]c(/C=C\c2cccc(F)c2)nc(O)c1[N+](=O)[O-]	3754	-5	0	-2	31*	10
CN(Cc1ccccc1)C(=O)C1CCN(S(=O)(=O)c2ccc(-n3cnnn3)cc2)CC1	5996	2	0	1	-7	-1
CCCCNC(=O)C[C@@H]1C[C@@]2(C(=O)OCC)CCC=C2N(Cc2ccc(Cl)cc2Cl)C1=O	4332	2	0	.	.	-1
COC(=O)c1oc(-c2ccccc2)nc1C	3334	1	0	3	1	-2
CCC(C)(C)n1nnnc1C(C(C)C)N(CCN1CCOCC1)Cc1cc2cccc(C)c2[nH]c1=O (stereo unspecified)	21802*	0	4	6	6	3
COc1ccccc1/C=C/C=C1\Oc2c(ccc(O)c2CN2CCN(CCO)CC2)C1=O	2160	12	31*	-10	20	1
CC(=O)C1=CCC(c2ccccc2Cl)N(S(=O)(=O)c2ccc(C)cc2)C1 (stereo unspecified)	4334	-8	0	0	.	-2
CC(=O)Nc1ccc(S(=O)(=O)Nc2nccc(/C=C/c3ccc(Cl)cc3)n2)cc1	2880	-3	-2	2	16	-11
COCCNC(=O)C1(C)CCCN(C(=O)c2cc(C)oc2C)C1 (stereo unspecified)	2829	-7	0	1	12	6
O=C(Nc1ccc(F)cc1)c1sccc1SCc1cccc(C(F)(F)F)c1	26797*	-4	?	-3	4	-14
